Experimental data from PubChem BioAssay.
Active and inactive are the calls of the source. Cut-off read from the data, not from the text of the source, unless noted: active = inhibition above about 33%; inactive = the rest.

What was measured:
[1] = StAR promoter reporter inhibitors, counter-screen for LRH-1 inverse agonist project, cell-based, luminescence, high throughput (AID 651611; in the data active = inhibition above about 28%); conditions: StAR promoter luciferase reporter counterscreen, at 3.6 µM, active compounds read high
[2] = target: Nuclear receptor subfamily 5 group A member 2 (Homo sapiens) (UniProt O00482); experiment: LRH-1 (NR5A2) inverse agonists, retest, confirmation, cell-based, luminescence (AID 651613; in the data active = inhibition above about 42%;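 note: HEK293T cells co-transfected with LRH-1 and StAR promoter luciferase reporter; 0% = vehicle wells and 100% = parental cells lacking receptor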); conditions: cell-based LRH-1 luciferase reporter, inverse agonism; at 3.6 µM; active compounds read high
Sequence of Nuclear receptor subfamily 5 group A member 2 (Homo sapiens) (O00482 whole entry, looked up): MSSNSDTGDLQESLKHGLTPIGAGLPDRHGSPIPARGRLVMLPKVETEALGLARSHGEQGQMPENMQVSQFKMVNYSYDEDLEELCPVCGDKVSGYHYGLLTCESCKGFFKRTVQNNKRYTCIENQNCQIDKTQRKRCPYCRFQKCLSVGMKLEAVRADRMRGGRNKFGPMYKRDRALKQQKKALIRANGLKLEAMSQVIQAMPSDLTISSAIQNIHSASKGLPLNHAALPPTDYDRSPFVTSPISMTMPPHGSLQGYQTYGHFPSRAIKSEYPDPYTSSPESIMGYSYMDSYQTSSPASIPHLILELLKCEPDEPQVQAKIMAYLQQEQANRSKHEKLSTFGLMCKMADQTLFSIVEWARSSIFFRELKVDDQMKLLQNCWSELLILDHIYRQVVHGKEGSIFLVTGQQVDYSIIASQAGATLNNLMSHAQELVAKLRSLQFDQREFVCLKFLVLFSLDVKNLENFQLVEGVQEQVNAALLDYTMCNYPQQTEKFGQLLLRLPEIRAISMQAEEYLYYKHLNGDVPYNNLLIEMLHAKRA

[3] = target: Steroidogenic factor 1 (Homo sapiens) (UniProt Q13285); experiment: SF1 (NR5A1) inverse agonists, counter-screen for LRH-1 inverse agonist project, cell-based, luminescence, high throughput (AID 651614; in the data active = inhibition above about 44%;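 note: cells cotransfected with StAR promoter reporter and SF1 expression vector; 0% = vehicle on cells with receptor and 100% = vehicle on cells lacking receptor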); conditions: cell-based SF1 luciferase reporter, at 3.6 µM, active compounds read high
Sequence of Steroidogenic factor 1 (Homo sapiens) (Q13285 whole entry, looked up, the tested form may be a part): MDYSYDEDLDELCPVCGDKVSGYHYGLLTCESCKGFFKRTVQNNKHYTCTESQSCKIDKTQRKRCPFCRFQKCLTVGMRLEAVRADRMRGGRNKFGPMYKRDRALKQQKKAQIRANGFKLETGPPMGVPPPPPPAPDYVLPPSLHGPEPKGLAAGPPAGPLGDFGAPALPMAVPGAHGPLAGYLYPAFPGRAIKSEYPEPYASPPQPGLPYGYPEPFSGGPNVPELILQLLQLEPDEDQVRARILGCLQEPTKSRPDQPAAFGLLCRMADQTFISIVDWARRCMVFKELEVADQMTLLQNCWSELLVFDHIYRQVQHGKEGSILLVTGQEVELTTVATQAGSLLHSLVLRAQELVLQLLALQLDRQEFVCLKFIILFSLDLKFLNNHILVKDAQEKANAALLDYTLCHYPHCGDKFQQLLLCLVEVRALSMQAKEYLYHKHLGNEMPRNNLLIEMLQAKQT

[4] = VP16 transactivation reporter inhibitors, counter-screen for LRH-1 inverse agonist project, cell-based, luminescence, high throughput (AID 651615); conditions: Gal4-VP16 luciferase reporter cells, at 3.6 µM, active compounds read high
[5] = test system: transactivating tegument protein VP16 (Human herpesvirus 1); experiment: VP16 transactivation reporter inhibitors, counter-screen for SRC2 inhibitor project, cell-based, luminescence, single concentration (AID 652007; in the data active = inhibition above about 36%); conditions: cell-based VP16 transactivation luciferase reporter, at 8.9 µM, active compounds read high
[6] = target: Nuclear receptor coactivator 2 (Homo sapiens) (UniProt Q15596); experiment: SRC2 coactivator transcriptional activity inhibitors, confirmation, cell-based, luminescence, HEK293, triplicate (AID 652008;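 active = mean inhibition above 46.5%, the solvent-only control mean plus 3 SD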;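 note: 0% = DMSO-treated cells and 100% = Gossypol at 36 µM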); conditions: HEK293 GAL4-SRC2 luciferase reporter, at 8.9 µM, active compounds read high
Sequence of Nuclear receptor coactivator 2 (Homo sapiens) (Q15596 whole entry, looked up, the tested form may be a part): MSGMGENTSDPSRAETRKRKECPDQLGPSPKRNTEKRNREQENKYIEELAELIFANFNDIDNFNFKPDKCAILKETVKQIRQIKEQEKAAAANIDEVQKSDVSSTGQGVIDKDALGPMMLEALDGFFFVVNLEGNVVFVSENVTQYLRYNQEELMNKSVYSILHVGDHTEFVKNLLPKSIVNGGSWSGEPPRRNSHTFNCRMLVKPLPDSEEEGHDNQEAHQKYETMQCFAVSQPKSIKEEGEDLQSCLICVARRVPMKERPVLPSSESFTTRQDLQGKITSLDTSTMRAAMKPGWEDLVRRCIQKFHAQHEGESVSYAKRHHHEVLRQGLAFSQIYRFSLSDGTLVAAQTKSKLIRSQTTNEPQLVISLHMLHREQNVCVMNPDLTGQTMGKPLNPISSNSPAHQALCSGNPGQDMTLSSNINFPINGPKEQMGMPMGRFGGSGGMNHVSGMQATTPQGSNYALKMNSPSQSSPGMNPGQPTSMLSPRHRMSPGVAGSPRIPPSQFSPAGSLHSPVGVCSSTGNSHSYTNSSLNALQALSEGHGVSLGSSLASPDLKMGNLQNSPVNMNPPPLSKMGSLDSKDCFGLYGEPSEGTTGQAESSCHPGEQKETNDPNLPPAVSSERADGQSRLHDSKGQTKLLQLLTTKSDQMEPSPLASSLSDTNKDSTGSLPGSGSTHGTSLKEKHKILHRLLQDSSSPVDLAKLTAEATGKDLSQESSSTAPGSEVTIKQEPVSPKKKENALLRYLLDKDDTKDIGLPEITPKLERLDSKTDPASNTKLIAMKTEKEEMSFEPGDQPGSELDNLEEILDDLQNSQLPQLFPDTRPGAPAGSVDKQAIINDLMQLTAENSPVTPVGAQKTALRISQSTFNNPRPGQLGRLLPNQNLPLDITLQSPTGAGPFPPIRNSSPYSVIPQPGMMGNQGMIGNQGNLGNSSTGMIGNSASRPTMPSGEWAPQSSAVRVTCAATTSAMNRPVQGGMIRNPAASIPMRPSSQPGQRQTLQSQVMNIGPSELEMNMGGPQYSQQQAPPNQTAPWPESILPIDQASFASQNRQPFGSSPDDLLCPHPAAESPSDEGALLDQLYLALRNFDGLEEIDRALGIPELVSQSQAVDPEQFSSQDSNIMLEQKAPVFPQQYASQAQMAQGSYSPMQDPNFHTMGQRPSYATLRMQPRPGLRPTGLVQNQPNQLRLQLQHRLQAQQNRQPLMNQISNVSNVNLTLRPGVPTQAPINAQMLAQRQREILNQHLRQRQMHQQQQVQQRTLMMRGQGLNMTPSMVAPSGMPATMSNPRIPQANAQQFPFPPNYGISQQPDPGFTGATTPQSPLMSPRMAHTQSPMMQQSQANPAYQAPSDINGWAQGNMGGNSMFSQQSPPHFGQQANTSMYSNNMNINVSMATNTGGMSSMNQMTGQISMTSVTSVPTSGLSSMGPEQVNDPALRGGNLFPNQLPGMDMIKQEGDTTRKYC

| Structure (SMILES) | inhibition [1] | inhibition [2] | inhibition [3] | inhibition [4] | inhibition [5] | inhibition [6] |
| --- | --- | --- | --- | --- | --- | --- |
| COc1ccc2c(c1)/C(=C/c1cc(OC)c(OC)c(OC)c1)C(=O)N2 | 52% (active) | 51% (active) | 48.2% (active) | 41.6% (active) |  |  |
| O=C(COc1ccc2ccc(=O)oc2c1)Nc1ccc(N2CCOCC2)cc1 | 13.3% (inactive) | 57.3% (active) | 45.5% (active) | -5.4% (inactive) |  |  |
| CC(=O)N1CCN(c2ccc(NC(=O)c3cccc([N+](=O)[O-])c3)cc2)CC1 | -1.56% (inactive) | 53.6% (active) | 49.6% (active) | -19.9% (inactive) |  |  |
| CC(=O)c1ccc2c(c1)C1C=CCC1C(c1cc3c(cc1Br)OCO3)N2 (centres undefined) | 45.6% (active) | 50.3% (active) | 46.1% (active) | 16.9% (inactive) |  |  |
| CCN1C(=O)c2cccc3c(NC(=O)c4ccc(S(=O)(=O)N(C)C)cc4)ccc1c23 | 39% (active) | 47.9% (active) | 46.2% (active) | -41.4% (inactive) |  |  |
| CCOC(=O)c1ccc(N=Cc2cnc(N)nc2N)cc1 | -7.89% (inactive) | -2.86% (inactive) | 7.7% (inactive) | 3.32% (inactive) |  |  |
| COc1ccc(NC(=O)COC(=O)/C=C/C(=O)OCC(=O)Nc2ccc(OC)c(Cl)c2)cc1Cl | 6.28% (inactive) | 50.8% (active) | 53.9% (active) | -16% (inactive) |  |  |
| CCN(Cc1ccccc1)c1ccc(/C=N/NC(=O)c2cccc(S(=O)(=O)N3CCOCC3)c2)cc1 | 24.6% (inactive) | 66.8% (active) | 62.3% (active) | 28% (inactive) |  |  |
| Cc1onc(-c2cccc(Cl)c2Cl)c1C(=O)O/N=C(\N)c1ccc([N+](=O)[O-])o1 | 11.8% (inactive) | 69.7% (active) | 67.3% (active) | -4.83% (inactive) |  |  |
| COc1cc2c(cc1OC)C(c1ccc(-c3ccc(Cl)cc3Cl)o1)=NCC2 | 36.4% (active) | 58.4% (active) | 61% (active) | 62.5% (active) |  |  |
| CCn1c(=O)oc2cc(NC(=O)CCl)ccc21 | 44.4% (active) | 64.4% (active) | 65.9% (active) | -54.9% (inactive) |  |  |
| O=C(CN1CCN(c2ncccn2)CC1)N1CCCc2c1c(=O)oc1ccc(O)cc21 | 13% (inactive) | 62.6% (active) | 53.6% (active) | -33.2% (inactive) |  |  |
| O=C(N/N=C/c1cc2c3c(c1O)CCCN3CCC2)c1ccccc1O | 83.4% (active) | 103% (active) | 87.2% (active) | 70.4% (active) |  |  |
| CCOc1cc(/C=C2/C(=N)N3OC(C)=CC3=NC2=O)ccc1OCCOc1ccccc1 | 5.5% (inactive) | 46% (active) | 32.2% (inactive) | -12.2% (inactive) |  |  |
| CCOc1ccc(S(=O)(=O)Nc2cc(OC)ccc2OC)cc1 | 35.8% (active) | 54.4% (active) | 49.1% (active) | 22.6% (inactive) |  |  |
| CO/N=C\C(=N\Nc1ccc(OC)cc1)C(=O)c1ccccc1 | -11.7% (inactive) | 49.5% (active) | 36.8% (inactive) | 5.9% (inactive) |  |  |
| CCOc1ccc(S(=O)(=O)NCc2ccncc2)cc1 | 25.8% (inactive) | 61.1% (active) | 59.4% (active) | 51.8% (active) |  |  |
| COc1ccc(CCNC(=O)CSc2nc3[nH]ncc3c(=O)n2-c2ccccc2Br)cc1OC | 5.86% (inactive) | 57.3% (active) | 43.1% (active) | -2.5% (inactive) |  |  |
| Cc1cc(C)nc(-n2nc(C)cc2Nc2ccccc2)n1 | 4.56% (inactive) | 35.7% (inactive) | 19.6% (inactive) | 24% (inactive) |  |  |
| COCC1CCCN(C(=O)c2cc(COc3ccc4ncccc4c3)on2)C1 (centres undefined) | 30.9% (active) | 58.5% (active) | 64.1% (active) | 47.7% (active) |  |  |
| Cc1cccc(NC(=O)CSC2=NN3CCCC(=O)N=C3S2)c1C | -10.1% (inactive) | 53.1% (active) | 49% (active) | -5.97% (inactive) |  |  |
| COc1ccc(/C=N/OCC(=O)NC(c2ccccc2)c2ccccc2)cc1OC | 30.5% (active) | 72.7% (active) | 66.4% (active) | 54.7% (active) |  |  |
| CCN(CC)c1ccc(C2=NNC(=O)CC2C)cc1[N+](=O)[O-] (centres undefined) | -14.3% (inactive) | 17% (inactive) | 21.7% (inactive) | -1.3% (inactive) |  |  |
| CCCCOCCCNc1ncnc2c1[nH]c1ccccc12 | 13.1% (inactive) | 50% (active) | 53.6% (active) | 42.3% (active) |  |  |
| Cc1c(Cl)cccc1NC(=O)CSc1nc2ncc(Cl)cc2[nH]1 | 18.2% (inactive) | 69% (active) | 58% (active) | 1.96% (inactive) |  |  |
| OCCCNc1c2ccccc2nc2ccccc12 | 13.1% (inactive) | 107% (active) | 56.7% (active) | 96.4% (active) |  |  |
| Cc1onc(-c2c(F)cccc2Cl)c1C(=O)c1ccccc1O | 7.24% (inactive) | 51.3% (active) | 49.1% (active) | -0.7% (inactive) |  |  |

| Structure (SMILES) | inhibition [1] | inhibition [2] | inhibition [3] | inhibition [4] | inhibition [5] | inhibition [6] |
| --- | --- | --- | --- | --- | --- | --- |
| CC(=O)N1c2ccc(S(=O)(=O)N3CCC(C(=O)Nc4cccc(C)n4)CC3)cc2CC1C (centres undefined) | 18% (inactive) | 57.1% (active) | 54.1% (active) | 51.9% (active) |  |  |
| CN1CCN(c2ccc(S(=O)(=O)N3CCCCC3)cc2NC(=O)COc2ccc([N+](=O)[O-])cc2)CC1 | 2.36% (inactive) | 59.6% (active) | 53.1% (active) | 4.16% (inactive) |  |  |
| O=C(CN1CCN(c2ccc([N+](=O)[O-])cc2)CC1)c1ccccc1 | 6.83% (inactive) | 60.3% (active) | 48.5% (active) | 9.99% (inactive) |  |  |
| COc1cc(NCCCCCCN)c2ncccc2c1OC | 22.3% (inactive) | 49% (active) | 43.6% (active) | -3% (inactive) |  |  |
| NC(=S)NNc1cc(Cl)cc(Cl)c1 | 12.8% (inactive) | 50.1% (active) | 40.4% (inactive) | 11.7% (inactive) |  |  |
| COC(=O)c1c(NC(=O)c2ccc([N+](=O)[O-])o2)sc2c1CCN(C(C)C)C2 | 28% (active) | 45.3% (active) | 44.1% (active) | 0.53% (inactive) |  |  |
| COC(=O)c1ccc(NC(=O)CN2C(=O)CNC2=O)cc1 | 11.5% (inactive) | 62.9% (active) | 50.9% (active) | -6.93% (inactive) |  |  |
| COc1ccc(NC(=O)CSc2ncnc3[nH]ncc23)cc1 | 7.25% (inactive) | 60.5% (active) | 54.4% (active) | -6.96% (inactive) |  |  |
| CCOC(=O)c1c(N)n(CCOC(=O)c2cccs2)c2nc3ccccc3nc12 | 0.69% (inactive) | 21.6% (inactive) | 23.7% (inactive) | -11.6% (inactive) |  |  |
| CCCc1cc(=O)oc2cc(C)cc(OCC(=O)NC3CC3)c12 | 2.08% (inactive) | 59.5% (active) | 62.1% (active) | -6.08% (inactive) |  |  |
| CSc1ccc(COC(=O)c2cc([N+](=O)[O-])ccc2N2CCOCC2)cc1 | 61.7% (active) | 57.5% (active) | 65.8% (active) | 36.6% (active) |  |  |
| Clc1ccc(Cn2ncc3c(NCc4ccccc4)ncnc32)cc1 | 43.3% (active) | 59.4% (active) | 51.4% (active) | 14.4% (inactive) |  |  |
| Cc1ccc(S(=O)(=O)NCc2ccncc2)cc1 | 5.31% (inactive) | 54.7% (active) | 43% (active) | 48.7% (active) |  |  |
| CCN(CC)S(=O)(=O)c1cccc(NC(=O)CNc2cccc(S(=O)(=O)N3CCCC3)c2)c1 | 26.7% (inactive) | 64.4% (active) | 59.8% (active) | 49.5% (active) |  |  |
| CCCCCCCCN1C(=O)[C@H](CC(=O)NCC23CC4CC(CC(C4)C2)C3)C[C@@]2(C(=O)OCC)CCCC=C12 | 22.3% (inactive) | 24.8% (inactive) | 17.4% (inactive) | 14.6% (inactive) |  |  |
| CCc1c(O)nc(SCC(=O)Nc2ccccc2C)n(-c2ccc(C)cc2)c1=O | 14.4% (inactive) | 56.4% (active) | 66% (active) | -1.84% (inactive) |  |  |
| COc1ccc(S(=O)(=O)N2CCCCC2)cc1NC(=O)c1ccc([N+](=O)[O-])o1 | 25.8% (inactive) | 74.9% (active) | 68.1% (active) | 18.6% (inactive) |  |  |
| CCN(CC)S(=O)(=O)c1ccc(N2CCOCC2)c(NC(=O)c2[nH]c(C)c(C(C)=O)c2C)c1 | 61.6% (active) | 51.5% (active) | 25.8% (inactive) | -200% (inactive) |  |  |
| COc1ccc(-c2cc(NC=O)c3ncc(-c4ccc(OC)c(OC)c4)n3c2)c(OC)c1 | 65.5% (active) | 53.5% (active) | 62% (active) | 2.18% (inactive) |  |  |
| O=[N+]([O-])c1ccc(N2CCN(S(=O)(=O)c3ccccc3)CC2)cc1NCc1cccnc1 | 6.64% (inactive) | 61% (active) | 43.3% (active) | 14.6% (inactive) |  |  |
| COc1ccc(C(NC(=O)C(C)C)c2ccc3cccnc3c2O)cc1 (centres undefined) | 84.5% (active) | 103% (active) | 91.8% (active) | 87.7% (active) |  |  |
| O=c1c2ccccc2ncn1Cc1ccco1 | 1.6% (inactive) | 10.5% (inactive) | 18.4% (inactive) | 0.81% (inactive) |  |  |
| Cc1c(Cl)cccc1NC(=O)CNc1ccccc1F | -3.5% (inactive) | 58.7% (active) | 40.6% (inactive) | -6.92% (inactive) |  |  |
| Cc1ccc(Cn2cnc3ccccc32)cc1C | 2.29% (inactive) | 36.2% (inactive) | 32.6% (inactive) | 7.91% (inactive) |  |  |
| O=C(CNc1cccc2ccccc12)N/N=C/c1ccc([N+](=O)[O-])o1 | 27.6% (inactive) | 56.1% (active) | 56% (active) | 39.9% (active) |  |  |
| O=C(NCCc1c[nH]c2ccccc12)c1ccc([N+](=O)[O-])o1 | 15.7% (inactive) | 62.6% (active) | 59.7% (active) | 21.7% (inactive) | 2.92% (inactive) | 15.3% (inactive) |
